According to the supplement of paper PMC10849652:
Of roughly 7,900 targets only a part is listed; those with a hit were picked by preference. About 0.6% of all pairs of compound and target were hits. Unmarked numbers belong to inactive results.

How the values were obtained:
Assay in all cases: log2 fold change, soluble protein after heating vs DMSO (PISA); higher = thermal stabilisation; K562 cells, 10 uM, 30 min; active = over 0.2 and 3.5 SD of the protein, either way, in both replicates (recomputed)
[1] = compound: CC1=C(C=C(C=C1)NC(=O)C2=CC(=CC=C2)C(C)(C)C#N)NC3=CC4=C(C=C3)N=CN(C4=O)C
Procedure, shortened: (§1)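 Soluble protein was defined as the supernatant after 21,000xg for 90 min. It came from K562 cells at 2×10^6 cells/mL given 10 μM compound for 30 min, heated in aliquots for 3 min across 48°C-58°C, pooled, and extracted in PBS with 0.5% NP-40 at 4°C, and was quantified by TMTpro 16plex LC-MS/MS with equalised channel sums. Thermal stability against control samples, from duplicates, is reported as log2 fold change.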

[2] = compound: CC1=C(C=C(C=C1)NC(=O)C2=CC(=CC=C2)N(C)C)NC(=O)C3=CC=C(C=C3)O
Procedure, shortened: as §1

[3] = compound: CC1=CC=C(C=C1)SC2=C3C=C(SC3=CN=C2)C(=O)N
Procedure, shortened: as §1

[4] = compound: CC1=NC(=CC=C1)C2=C(N=C(N2)C(C)(C)C)C3=CC4=NC=CN=C4C=C3
Procedure, shortened: as §1

Nexturastat A = compound: CCCCN(Cc1ccc(C(=O)NO)cc1)C(=O)Nc1ccccc1 [Nexturastat A]
Procedure, shortened: as §1

vemurafenib = compound: CCCS(=O)(=O)Nc1ccc(F)c(C(=O)c2c[nH]c3ncc(-c4ccc(Cl)cc4)cc23)c1F [vemurafenib]
Procedure, shortened: as §1

[5] = compound: CCCS(=O)(=O)Nc1ccc(F)c(C(=O)c2c[nH]c3ncc(Cl)cc23)c1F
Procedure, shortened: as §1

[6] = compound: CCCc1cc(C)[nH]c(=O)c1CNC(=O)c1cc(-c2ccnc(N3CCN(C)CC3)c2)cc2c1cnn2C(C)C
Procedure, shortened: as §1

givinostat = compound: CCN(CC)Cc1ccc2cc(COC(=O)Nc3ccc(C(=O)NO)cc3)ccc2c1 [givinostat]
Procedure, shortened: as §1

barasertib = compound: CCN(CCCOc1ccc2c(Nc3cc(CC(=O)Nc4cccc(F)c4)[nH]n3)ncnc2c1)CCOP(=O)(O)O [barasertib]
Procedure, shortened: as §1

Chain of UniProt P24311 (P24311 whole entry, looked up): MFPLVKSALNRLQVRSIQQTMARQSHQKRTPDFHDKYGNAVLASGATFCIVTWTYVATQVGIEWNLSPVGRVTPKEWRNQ
Chain of UniProt P46108 (P46108 whole entry, looked up): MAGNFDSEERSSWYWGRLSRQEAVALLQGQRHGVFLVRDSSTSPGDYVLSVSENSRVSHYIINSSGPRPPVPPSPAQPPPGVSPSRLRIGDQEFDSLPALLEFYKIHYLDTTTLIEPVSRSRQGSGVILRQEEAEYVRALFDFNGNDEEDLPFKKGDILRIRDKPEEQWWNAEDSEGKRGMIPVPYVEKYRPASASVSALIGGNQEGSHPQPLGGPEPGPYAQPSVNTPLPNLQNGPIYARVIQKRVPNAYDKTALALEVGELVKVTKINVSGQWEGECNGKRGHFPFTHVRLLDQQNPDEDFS
Chain of UniProt P50416 (P50416 whole entry, looked up): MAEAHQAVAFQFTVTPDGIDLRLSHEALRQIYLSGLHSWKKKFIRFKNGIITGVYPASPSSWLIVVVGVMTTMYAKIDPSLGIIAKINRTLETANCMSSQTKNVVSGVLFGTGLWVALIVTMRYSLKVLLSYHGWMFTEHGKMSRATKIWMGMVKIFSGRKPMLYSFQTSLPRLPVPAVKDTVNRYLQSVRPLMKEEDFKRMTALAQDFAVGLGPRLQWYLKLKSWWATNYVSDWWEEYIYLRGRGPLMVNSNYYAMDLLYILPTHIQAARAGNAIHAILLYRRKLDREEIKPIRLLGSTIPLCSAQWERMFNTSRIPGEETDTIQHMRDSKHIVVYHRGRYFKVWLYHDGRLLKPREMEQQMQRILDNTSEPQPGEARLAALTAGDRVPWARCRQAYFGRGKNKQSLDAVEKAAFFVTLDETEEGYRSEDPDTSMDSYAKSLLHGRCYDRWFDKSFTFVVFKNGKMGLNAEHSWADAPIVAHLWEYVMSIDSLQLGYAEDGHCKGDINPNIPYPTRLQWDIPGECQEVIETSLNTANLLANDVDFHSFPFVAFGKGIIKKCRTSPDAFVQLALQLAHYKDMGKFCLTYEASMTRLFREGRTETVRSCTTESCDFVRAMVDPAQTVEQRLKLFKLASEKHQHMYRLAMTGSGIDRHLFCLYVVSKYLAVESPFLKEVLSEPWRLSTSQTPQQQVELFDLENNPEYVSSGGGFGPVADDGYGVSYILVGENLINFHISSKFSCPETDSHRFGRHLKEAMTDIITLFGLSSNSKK
Chain of UniProt O75909 (O75909 whole entry, looked up): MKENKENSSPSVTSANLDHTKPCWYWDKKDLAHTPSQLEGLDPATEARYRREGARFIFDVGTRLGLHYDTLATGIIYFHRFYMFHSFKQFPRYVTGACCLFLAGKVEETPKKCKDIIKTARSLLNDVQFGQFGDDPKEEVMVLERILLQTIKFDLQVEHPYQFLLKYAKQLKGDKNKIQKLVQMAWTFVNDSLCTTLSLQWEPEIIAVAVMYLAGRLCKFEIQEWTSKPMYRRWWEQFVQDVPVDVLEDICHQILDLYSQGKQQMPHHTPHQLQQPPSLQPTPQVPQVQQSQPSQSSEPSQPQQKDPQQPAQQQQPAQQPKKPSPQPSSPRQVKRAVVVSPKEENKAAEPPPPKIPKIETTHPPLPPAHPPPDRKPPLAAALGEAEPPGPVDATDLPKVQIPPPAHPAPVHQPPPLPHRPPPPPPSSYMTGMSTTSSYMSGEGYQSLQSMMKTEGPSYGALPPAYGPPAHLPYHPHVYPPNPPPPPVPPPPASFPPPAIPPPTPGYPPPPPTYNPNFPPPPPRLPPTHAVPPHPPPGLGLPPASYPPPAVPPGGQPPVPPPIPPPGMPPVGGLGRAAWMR
Chain of UniProt P51798 (P51798 whole entry, looked up): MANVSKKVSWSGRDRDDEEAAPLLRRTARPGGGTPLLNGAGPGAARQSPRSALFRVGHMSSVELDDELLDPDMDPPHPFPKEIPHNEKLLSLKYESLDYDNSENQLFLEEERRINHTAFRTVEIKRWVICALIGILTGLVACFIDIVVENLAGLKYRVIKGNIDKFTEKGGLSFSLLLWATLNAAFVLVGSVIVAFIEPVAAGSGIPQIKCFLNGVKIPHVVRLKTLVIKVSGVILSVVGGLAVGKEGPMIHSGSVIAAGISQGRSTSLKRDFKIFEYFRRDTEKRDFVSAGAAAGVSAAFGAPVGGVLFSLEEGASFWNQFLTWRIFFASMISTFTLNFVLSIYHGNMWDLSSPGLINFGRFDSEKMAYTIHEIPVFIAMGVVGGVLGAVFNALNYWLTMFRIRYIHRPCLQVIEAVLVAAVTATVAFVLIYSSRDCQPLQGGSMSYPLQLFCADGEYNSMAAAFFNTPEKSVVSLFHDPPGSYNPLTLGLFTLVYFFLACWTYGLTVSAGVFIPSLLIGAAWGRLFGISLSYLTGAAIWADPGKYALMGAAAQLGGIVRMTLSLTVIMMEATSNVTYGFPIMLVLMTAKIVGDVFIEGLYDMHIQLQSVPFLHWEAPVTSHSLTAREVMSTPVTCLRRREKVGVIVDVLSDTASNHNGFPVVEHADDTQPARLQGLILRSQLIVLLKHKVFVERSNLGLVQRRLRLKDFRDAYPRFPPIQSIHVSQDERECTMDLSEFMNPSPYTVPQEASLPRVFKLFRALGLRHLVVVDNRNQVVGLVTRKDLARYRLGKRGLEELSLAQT
Chain of UniProt P30305 (P30305 whole entry, looked up): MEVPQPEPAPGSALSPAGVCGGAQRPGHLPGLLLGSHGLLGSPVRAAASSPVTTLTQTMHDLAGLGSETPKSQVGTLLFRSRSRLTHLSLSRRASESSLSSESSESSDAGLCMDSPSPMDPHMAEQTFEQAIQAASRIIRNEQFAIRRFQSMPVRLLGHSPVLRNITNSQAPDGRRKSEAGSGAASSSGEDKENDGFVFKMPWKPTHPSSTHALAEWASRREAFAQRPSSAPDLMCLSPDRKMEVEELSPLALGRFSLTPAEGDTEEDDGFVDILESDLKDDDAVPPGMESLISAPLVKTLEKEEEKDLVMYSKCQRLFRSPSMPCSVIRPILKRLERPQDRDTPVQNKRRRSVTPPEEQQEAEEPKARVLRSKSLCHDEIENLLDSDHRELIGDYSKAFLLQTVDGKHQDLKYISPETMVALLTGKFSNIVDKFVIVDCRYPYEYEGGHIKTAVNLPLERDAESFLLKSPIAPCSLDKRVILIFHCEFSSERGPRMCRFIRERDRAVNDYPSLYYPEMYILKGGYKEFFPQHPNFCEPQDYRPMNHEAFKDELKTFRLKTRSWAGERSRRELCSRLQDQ
Chain of UniProt Q6P5X5 (Q6P5X5 whole entry, looked up): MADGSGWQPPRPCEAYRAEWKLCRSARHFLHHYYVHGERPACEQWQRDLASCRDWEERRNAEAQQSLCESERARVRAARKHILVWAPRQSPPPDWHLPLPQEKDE
Chain of UniProt P24863 (P24863 whole entry, looked up): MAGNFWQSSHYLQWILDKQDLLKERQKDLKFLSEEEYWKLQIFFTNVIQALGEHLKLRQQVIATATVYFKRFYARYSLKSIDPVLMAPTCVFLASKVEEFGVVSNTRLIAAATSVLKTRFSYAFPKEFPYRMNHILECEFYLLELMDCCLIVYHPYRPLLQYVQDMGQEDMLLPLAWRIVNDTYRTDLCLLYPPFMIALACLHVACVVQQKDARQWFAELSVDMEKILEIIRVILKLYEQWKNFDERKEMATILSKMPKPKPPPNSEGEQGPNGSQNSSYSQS
Chain of UniProt P35219 (P35219 whole entry, looked up): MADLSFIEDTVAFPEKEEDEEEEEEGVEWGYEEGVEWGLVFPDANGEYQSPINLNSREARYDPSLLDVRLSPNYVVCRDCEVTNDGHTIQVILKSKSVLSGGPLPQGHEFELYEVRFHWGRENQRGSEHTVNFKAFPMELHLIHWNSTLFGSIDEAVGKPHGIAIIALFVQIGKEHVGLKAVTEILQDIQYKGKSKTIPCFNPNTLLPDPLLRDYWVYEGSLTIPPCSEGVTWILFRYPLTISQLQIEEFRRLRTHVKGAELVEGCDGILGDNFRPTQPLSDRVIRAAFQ
Chain of UniProt Q9P0B6 (Q9P0B6 whole entry, looked up): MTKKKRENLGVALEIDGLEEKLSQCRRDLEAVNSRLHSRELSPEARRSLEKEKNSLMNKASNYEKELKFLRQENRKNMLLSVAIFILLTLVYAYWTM
Chain of UniProt Q96JM3 (Q96JM3 whole entry, looked up): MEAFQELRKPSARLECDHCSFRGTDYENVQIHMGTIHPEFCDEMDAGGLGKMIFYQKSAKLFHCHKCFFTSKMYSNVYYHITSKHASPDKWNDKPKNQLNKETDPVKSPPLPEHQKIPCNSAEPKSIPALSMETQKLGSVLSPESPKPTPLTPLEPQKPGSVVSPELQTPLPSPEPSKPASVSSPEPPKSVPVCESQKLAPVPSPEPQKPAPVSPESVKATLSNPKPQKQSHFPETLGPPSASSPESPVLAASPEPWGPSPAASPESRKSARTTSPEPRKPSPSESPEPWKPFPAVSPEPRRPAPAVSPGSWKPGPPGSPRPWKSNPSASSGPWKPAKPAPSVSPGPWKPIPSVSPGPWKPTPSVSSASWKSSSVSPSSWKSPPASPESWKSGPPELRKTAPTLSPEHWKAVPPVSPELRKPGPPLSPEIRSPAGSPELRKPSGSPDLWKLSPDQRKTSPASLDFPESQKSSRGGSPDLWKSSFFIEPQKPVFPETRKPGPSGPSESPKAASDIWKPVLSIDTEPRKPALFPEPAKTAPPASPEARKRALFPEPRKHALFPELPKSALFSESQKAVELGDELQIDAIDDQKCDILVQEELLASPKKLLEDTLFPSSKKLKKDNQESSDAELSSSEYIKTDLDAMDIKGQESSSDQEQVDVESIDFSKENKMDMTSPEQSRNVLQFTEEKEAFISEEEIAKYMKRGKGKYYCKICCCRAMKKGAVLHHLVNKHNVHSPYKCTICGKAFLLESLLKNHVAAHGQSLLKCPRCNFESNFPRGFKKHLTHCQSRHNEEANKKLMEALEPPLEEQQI
Chain of UniProt Q7Z4R8 (Q7Z4R8 whole entry, looked up): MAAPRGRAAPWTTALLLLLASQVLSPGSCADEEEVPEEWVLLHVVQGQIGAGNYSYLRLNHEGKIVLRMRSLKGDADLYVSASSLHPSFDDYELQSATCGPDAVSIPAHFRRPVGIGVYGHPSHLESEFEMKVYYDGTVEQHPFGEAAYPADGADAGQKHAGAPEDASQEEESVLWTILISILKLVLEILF

Row | Target | log2 fold change [1] | log2 fold change [2] | log2 fold change [3] | log2 fold change [4] | log2 fold change (Nexturastat A) | log2 fold change (vemurafenib) | log2 fold change [5] | log2 fold change [6] | log2 fold change (givinostat) | log2 fold change (barasertib)
1 | CLASP2 isoform 3 (UniProt O75122) | -0.032 | -0.01 | 0.013 | 0.012 | -0.006 | 0.089 | 0.061 | 0.029 | 0.013 | 0.066
2 | COPS4 (UniProt Q9BT78) | -0.001 | -0.019 | 0.019 | 0.033 | -0.062 | 0.049 | 0.071 | -0.037 | -0.025 | -0.002
3 | CES2 isoform 4 (UniProt O00748) | -0.003 | -0.072 | 0.005 | -0.065 | 0.058 | -0.029 | -0.105 | 0.003 | 0.021 | 0.022
4 | COQ9 (UniProt O75208) | 0.016 | 0.045 | 0.054 | 0.064 | -0.266 (active) | 0.041 | -0.004 | -0.006 | -0.006 | 0.046
5 | COMT (UniProt P21964) | 0.14 | 0.009 | -0.012 | 0.019 | 0.036 | 0.011 | 0.002 | 0.005 | 0.144 | -0.006
6 | CLCN7 (UniProt P51798) | 0.027 | -0.026 | 0.029 | 0.006 | -0.07 | 0.001 | 0.038 | -0.068 | -0.007 | -0.015
7 | CLSPN (UniProt Q9HAW4) | -0.048 | 0.003 | -0.025 | -0.035 | 0.006 | 0.041 | 0 | -0.012 | -0.032 | 0.006
8 | CPSF3 (UniProt Q9UKF6) | -0.014 | 0.005 | -0.006 | -0.012 | -0.085 | 0.017 | 0.063 | -0.001 | -0.03 | 0.022
9 | CDC25B isoform 4 (UniProt P30305) | 0.203 | -0.022 | -0.008 | -0.004 | -0.039 | 0.054 | -0.077 | -0.352 | 0.032 | -0.044
10 | CA8 (UniProt P35219) | -0.024 | -0.081 | 0.041 | 0.006 | -0.058 | 0.004 | 0.02 | -0.002 | 0.077 | 0.034
11 | CDK4 (UniProt P11802) | -0.077 | -0.003 | 0.015 | -0.005 | 0.166 | -0.161 | -0.128 | -0.025 | -0.009 | -0.023
12 | CETN2 (UniProt P41208) | -0.015 | -0.016 | -0.146 | -0.071 | -0.188 | -0.008 | -0.335 (active) | -0.034 | -0.034 | -0.013
13 | CPT1A (UniProt P50416) | 0.069 | -0.077 | -0.054 | -0.114 | 0.083 | 0.11 | 0.022 | 0.09 | 0.048 | 0.01
14 | CHCHD4 isoform 2 (UniProt Q8N4Q1) | 0.373 | 0.001 | 0.157 | -0.035 | -0.026 | -0.015 | 0.412 | -0.063 | 0.029 | -0.024
15 | COCH (UniProt O43405) | 0.072 | 0.053 | 0.059 | 0.005 | 0.046 | -0.067 | -0.05 | 0.076 | -0.049 | 0
16 | CRK (UniProt P46108) | -0.814 (active) | -0.019 | 0.015 | 0.091 | -0.006 | 0.048 | 0.009 | -0.008 | 0.002 | 0.046

Row | Target | log2 fold change [1] | log2 fold change [2] | log2 fold change [3] | log2 fold change [4] | log2 fold change (Nexturastat A) | log2 fold change (vemurafenib) | log2 fold change [5] | log2 fold change [6] | log2 fold change (givinostat) | log2 fold change (barasertib)
17 | CDC37L1 (UniProt Q7L3B6) | 0.035 | 0.001 | -0.054 | -0.021 | -0.028 | -0.008 | 0.019 | 0.063 | 0.044 | 0.063
18 | CHAMP1 (UniProt Q96JM3) | -0.003 | -0.018 | 0.005 | -0.012 | 0.011 | -0.01 | -0.011 | -0.003 | 0.032 | 0.027
19 | CCNK isoform 4 (UniProt O75909) | 0 | 0.032 | -0.032 | -0.011 | 0.024 | -0.088 | 0 | 0.038 | 0.014 | -0.063
20 | COPS3 isoform 2 (UniProt Q9UNS2) | -0.154 | 0.03 | 0.066 | -0.128 | -0.113 | -0.303 | -0.14 | -0.162 |  | 0.065
21 | CCDC167 (UniProt Q9P0B6) | 0.064 | -0.039 | -0.007 | -0.042 | 0.022 |  | -0.034 | 0.022 | 0.048 | -0.003
22 | CNOT2 (UniProt Q9NZN8) | -0.075 | 0.136 | -0.027 | 0.008 | 0.017 | -0.03 | 0.006 | -0.018 | 0.059 | 0.01
23 | CHAF1A (UniProt Q13111) | 0.035 | -0.054 | 0.087 | -0.116 | 0.088 |  | 0.026 | -0.097 | 0.149 | 0.107
24 | CCNT1 (UniProt O60563) | -0.033 | -0.018 | -0.02 | 0.005 | 0.218 | 0.027 | 0.007 | 0.023 | 0.022 | 0.022
25 | CAB39L (UniProt Q9H9S4) | -0.142 | -0.008 | 0.004 | -0.043 | 0.003 | -0.013 | -0.001 |  | -0.025 | 0.043
26 | CLN8 (UniProt Q9UBY8) | -0.018 | 0.081 | -0.085 |  |  | -0.001 | -0.109 | -0.132 | -0.086 | 0.051
27 | CCNC (UniProt P24863) | 0.207 | -0.072 |  | 0.031 | 0.008 | 0.105 |  | -0.086 | 0.011 | -0.024
28 | COX7B (UniProt P24311) | 0.048 |  | 0.045 | 0.094 | -0.056 | -0.148 | 0.136 | -0.188 | -0.013 | -0.025
29 | C22orf39 (UniProt Q6P5X5) | -0.033 | 0.059 | -0.058 | -0.008 | -0.024 |  | 0.205 | 0.017 | 0.044 | -0.042
30 | C6orf120 (UniProt Q7Z4R8) | -0.054 | 0.045 | 0.018 | -0.094 |  | -0.035 | 0.069 |  | -0.011 | 0.017
31 | CDC42BPB (UniProt Q9Y5S2) | -0.073 | -0.07 | -0.034 | -0.072 | 0.052 | -0.046 | -0.034 | 0.079 | -0.096 | -0.087
